Outcome and AC50 data for 8 compounds are collected here from PubChem BioAssay (EPA / NIEHS).

The source made the active and inactive calls. How the source made its calls: active means hit-call score of the fitted dose curve at least 0.9, where 1 is the maximum; inactive means score below 0.9.

Assay [1] is described as follows: ATG_GLI_CIS: Attagene CIS-FACTORIAL HepG2 Assay for human Zinc Finger Protein GLI1 (AID 2282945). The following applies: HepG2, Attagene cis-factorial reporter mRNA, GLI element; actives raise or lower the signal. Summed up:
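Transiently transfected HepG2 cells report endogenous transcription factor activity via cis-element-driven reporter units. After 24 h compound exposure, reporter mRNA was measured by RT-PCR with capillary electrophoresis; bidirectional fitting against DMSO baseline.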

A short description of assay [2]: ATG_GRE_CIS: Attagene CIS-FACTORIAL HepG2 Assay for human Glucocorticoid Response Elements (GRE) (AID 2282947). Particulars: HepG2 GRE cis-reporter, Attagene multiplex mRNA; actives raise or lower the signal. Put shortly: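 Endogenous transcription factor activity is read through cis-element reporter constructs transiently transfected into HepG2 cells. After 24 h treatment, labelled RT-PCR products are resolved by capillary electrophoresis; DMSO sets baseline for bidirectional curve fitting.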

Assay [3] in a line: ATG_ISRE_CIS: Attagene CIS-FACTORIAL HepG2 Assay for human Interferon Regulatory Factor 1 (IRF1) binding to an Interferon-Stimulated Response Element (ISRE) (AID 2282948). The following applies: HepG2 ISRE cis-reporter (Attagene), mRNA transcription readout; actives raise or lower the signal. Put shortly:
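Transfected HepG2 (multiple reporter transcription units, cis elements) dosed 24 h. RNA → oligo(dT) RT → PCR → 6-FAM primer extension → HpaI → CE. DMSO = negative control/baseline.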

A short description of assay [4]: ATG_M_32_CIS: Attagene CIS-FACTORIAL HepG2 Assay for M32 Transcription Factor (Internal Marker) (AID 2282949).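 Further: background control marker of the multiplexed CIS panel rather than a real target.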 Particulars: HepG2 Attagene cis-factorial M32 reporter, mRNA; actives raise or lower the signal. Summed up:
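Internal background marker read-out: RT-PCR/capillary electrophoresis fluorescence of reporter transcripts from transiently transfected HepG2 cells after 24 h chemical exposure. Activity fitted bidirectionally relative to DMSO negative control.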

Assay [5] can be described thus: ATG_M_06_CIS: Attagene CIS-FACTORIAL HepG2 Assay for M06 Transcription Factor (Internal Marker) (AID 2282950). The following applies: HepG2 Attagene CIS-FACTORIAL M06 internal marker reporter; actives raise or lower the signal. Put shortly:
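Read-out is fluorescence of labelled reporter cDNA fragments resolved by capillary electrophoresis after RT-PCR. Cells: HepG2 carrying transfected cis-promoter reporter units, treated 24 h. Gain or loss of signal fitted relative to DMSO.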

Assay [6] concerns the target Hypoxia-inducible factor 1-alpha (Homo sapiens) (UniProt Q16665). Put plainly: ATG_HIF1a_CIS: Attagene CIS-FACTORIAL HepG2 Assay for human Hypoxia Inducible Factor 1 (HIF1A) (AID 2282951). The following applies: HepG2 Attagene cis-factorial HIF1a reporter transcription; actives raise or lower the signal. Summed up:
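In this multiplexed cell assay, HepG2 cells bearing transfected cis reporters are dosed for 24 h and reporter mRNA is read by RT-PCR plus capillary electrophoresis; signal increases and decreases are both scored against DMSO.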

Assay [7] deals with Hepatocyte nuclear factor 6 (Homo sapiens) (UniProt Q9UBC0). Put plainly: ATG_HNF6_CIS: Attagene CIS-FACTORIAL HepG2 Assay for human Hepatocyte Nuclear Factor 6 (HNF6) (AID 2282952). The following applies: HepG2 Attagene cis-factorial HNF6 reporter transcription; actives raise or lower the signal. Summed up:
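HepG2 cells transiently transfected with cis-element-driven multiple reporter transcription units, dosed 24 h; reporter mRNA quantified by RT-PCR, FAM primer extension, HpaI digestion and capillary electrophoresis; bidirectional fit versus DMSO baseline.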

In assay [8] the target is Heat shock factor protein 1 (Homo sapiens) (UniProt Q00613). The assay is described as follows: ATG_HSE_CIS: Attagene CIS-FACTORIAL HepG2 Assay for human Heat Shock Transcription Factor 1 (HSE) (AID 2282953). Particulars: HepG2 HSE cis-reporter, Attagene RNA transcription; actives raise or lower the signal. Summed up: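 HepG2, transient MRTU transfection, cis-promoter reporters (endogenous TF activity). 24 h compound. RNA → oligo(dT) RT → PCR → 6-FAM primer extension → HpaI cut → CE. Bidirectional fit vs DMSO.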

Assay [9] in a line: ATG_MRE_CIS: Attagene CIS-FACTORIAL HepG2 Assay for human Metal Responsive Element (MRE) (AID 2282954). Particulars: HepG2 MRE cis-reporter transcription, Attagene multiplex; actives raise or lower the signal. Summed up:
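Fluorescent reporter fragments separated by capillary electrophoresis give mRNA induction for the MRE unit after 24 h treatment of transfected HepG2 cells. Endogenous transcription-factor activity is read; DMSO serves as negative control and baseline.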

Assay [10] in a line: ATG_PBREM_CIS: Attagene CIS-FACTORIAL HepG2 Assay for human Phenobarbital-responsive Enhancer Module (PBREM) (AID 2282955). Particulars: HepG2 PBREM cis-reporter, Attagene multiplexed transcription; actives raise or lower the signal. Put shortly:
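After a 24 h incubation with test chemical, transfected HepG2 cells yield total RNA; reporter-specific RT-PCR products are fluorescently labelled, HpaI-digested and resolved by capillary electrophoresis against ROX size standards.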

Assay [11] concerns the target Paired box protein Pax-6 (Homo sapiens) (UniProt P26367). The assay is described as follows: ATG_Pax6_CIS: Attagene CIS-FACTORIAL HepG2 Assay for human Paired Box 6 (PAX6) (AID 2282956). Particulars: HepG2 CIS-FACTORIAL PAX6 reporter transcription, RNA readout; actives raise or lower the signal. Put shortly:
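Transient MRTU transfection of HepG2 → compound exposure 24 h → TriZol RNA, oligo(dT) RT → PCR, 6-FAM primer extension, HpaI cut → capillary electrophoresis; activity fitted both directions against DMSO.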

The nature of assay [12]: ATG_PPRE_CIS: Attagene CIS-FACTORIAL HepG2 Assay for human Peroxisome Proliferator-activated Response Element (PPRE) (AID 2282958). The following applies: HepG2 PPRE cis-element reporter, Attagene transcription factor profiling; actives raise or lower the signal. Summed up: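 Multiplexed reporter transcription units under cis-regulatory promoters were transfected into HepG2 cells to capture endogenous factor activity. A 24 h incubation preceded RNA isolation and fluorescent RT-PCR fragment analysis.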

Assay [13] is described as follows: ATG_RORE_CIS: Attagene CIS-FACTORIAL HepG2 Assay for human RAR-related Orphan Receptor Element (RORE) (AID 2282959). The following applies: HepG2 Attagene cis-factorial RORE reporter, mRNA; actives raise or lower the signal. Summed up:
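Fluorescence intensity of reporter-specific cDNA fragments, separated by capillary electrophoresis, gives the signal. Source: HepG2 liver cells transiently transfected with cis-element reporters and exposed 24 h; DMSO-normalized bidirectional fit.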

A short description of assay [14]: ATG_Sox_CIS: Attagene CIS-FACTORIAL HepG2 Assay for human SRY-box transcription factor (SOX) (AID 2282960). The following applies: HepG2 Attagene cis-factorial SOX reporter, mRNA; actives raise or lower the signal. Put shortly:
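After 24 h of chemical treatment, transfected HepG2 reporter cells are lysed for total RNA. Transcript levels come from RT-PCR with labelled primer extension and capillary electrophoresis, analysed bidirectionally versus DMSO.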

Assay [15] deals with Transcription factor Sp1 (Homo sapiens) (UniProt P08047). Put plainly: ATG_Sp1_CIS: Attagene CIS-FACTORIAL HepG2 Assay for human Specificity Protein 1 (Sp1) (AID 2282961). Particulars: HepG2 Sp1 cis-reporter transcription, actives raise or lower the signal. Summed up: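 Sp1-driven reporter mRNA, read as capillary electrophoresis fluorescence after RT-PCR, in transiently transfected HepG2 cells dosed for 24 h; signal change in either direction relative to DMSO.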

A short description of assay [16]: ATG_SREBP_CIS: Attagene CIS-FACTORIAL HepG2 Assay for human Sterol Regulatory Element Binding (SREBP) (AID 2282962). The following applies: HepG2 Attagene cis-factorial SREBP reporter, mRNA; actives raise or lower the signal. Summed up:
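Transfected HepG2 (cis-regulated reporter library, endogenous TFs) → compound 24 h → total RNA → oligo(dT) RT → reporter-specific PCR → FAM primer extension, HpaI cut → CE fluorescence. Fit bidirectional vs DMSO.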

The target of assay [17] is Signal transducer and activator of transcription 3 (Homo sapiens) (UniProt P40763). Put plainly: ATG_STAT3_CIS: Attagene CIS-FACTORIAL HepG2 Assay for human Signal Transducer and Activator of Transcription 3 (STAT3) (AID 2282963). Particulars: HepG2, Attagene cis-factorial STAT3 reporter transcription; actives raise or lower the signal. Summed up:
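Values derive from bidirectional fits relative to DMSO of reporter mRNA levels, measured by RT-PCR with capillary electrophoresis, in HepG2 cells carrying transiently transfected cis-regulated reporter units and exposed 24 h.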

A short description of assay [18]: ATG_TA_CIS: Attagene CIS-FACTORIAL HepG2 Assay for human TA Basal Promoter (AID 2282964). The following applies: HepG2 Attagene CIS-factorial TA basal promoter reporter; actives raise or lower the signal. Put shortly: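 Read-out: fluorescent reporter-transcript fragments resolved by capillary electrophoresis after RT-PCR and HpaI digestion. Source: HepG2 cells carrying transiently transfected multi-reporter cis constructs, treated 24 h. Endpoint fitted bidirectionally relative to DMSO.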

Assay [19] can be described thus: ATG_PXRE_CIS: Attagene CIS-FACTORIAL HepG2 Assay for human Pregnane X Receptor Element (PXRE) (AID 2282957). Particulars: HepG2 Attagene CIS-FACTORIAL PXRE reporter, mRNA; actives raise or lower the signal. Summed up:
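HepG2 cells transiently transfected with cis-regulated multiple reporter transcription units; endogenous factor activity measured as reporter mRNA 24 h after dosing. RT-PCR, fluorescent primer extension, HpaI digestion, capillary electrophoresis; bidirectional fit versus DMSO baseline.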

Sequence of Paired box protein Pax-6 (Homo sapiens) (P26367 whole entry, looked up): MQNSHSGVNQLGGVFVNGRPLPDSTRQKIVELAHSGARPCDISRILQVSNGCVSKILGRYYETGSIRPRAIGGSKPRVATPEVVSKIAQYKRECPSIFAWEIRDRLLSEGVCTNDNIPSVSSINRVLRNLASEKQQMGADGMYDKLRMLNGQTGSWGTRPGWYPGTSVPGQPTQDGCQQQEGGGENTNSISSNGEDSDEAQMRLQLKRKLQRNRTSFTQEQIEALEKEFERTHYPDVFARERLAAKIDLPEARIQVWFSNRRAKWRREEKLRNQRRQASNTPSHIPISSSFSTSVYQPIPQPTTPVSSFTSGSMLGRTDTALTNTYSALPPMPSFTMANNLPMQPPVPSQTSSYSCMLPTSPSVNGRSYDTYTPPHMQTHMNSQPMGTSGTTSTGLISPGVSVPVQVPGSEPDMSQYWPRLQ
Sequence of Hypoxia-inducible factor 1-alpha (Homo sapiens) (Q16665 whole entry, looked up): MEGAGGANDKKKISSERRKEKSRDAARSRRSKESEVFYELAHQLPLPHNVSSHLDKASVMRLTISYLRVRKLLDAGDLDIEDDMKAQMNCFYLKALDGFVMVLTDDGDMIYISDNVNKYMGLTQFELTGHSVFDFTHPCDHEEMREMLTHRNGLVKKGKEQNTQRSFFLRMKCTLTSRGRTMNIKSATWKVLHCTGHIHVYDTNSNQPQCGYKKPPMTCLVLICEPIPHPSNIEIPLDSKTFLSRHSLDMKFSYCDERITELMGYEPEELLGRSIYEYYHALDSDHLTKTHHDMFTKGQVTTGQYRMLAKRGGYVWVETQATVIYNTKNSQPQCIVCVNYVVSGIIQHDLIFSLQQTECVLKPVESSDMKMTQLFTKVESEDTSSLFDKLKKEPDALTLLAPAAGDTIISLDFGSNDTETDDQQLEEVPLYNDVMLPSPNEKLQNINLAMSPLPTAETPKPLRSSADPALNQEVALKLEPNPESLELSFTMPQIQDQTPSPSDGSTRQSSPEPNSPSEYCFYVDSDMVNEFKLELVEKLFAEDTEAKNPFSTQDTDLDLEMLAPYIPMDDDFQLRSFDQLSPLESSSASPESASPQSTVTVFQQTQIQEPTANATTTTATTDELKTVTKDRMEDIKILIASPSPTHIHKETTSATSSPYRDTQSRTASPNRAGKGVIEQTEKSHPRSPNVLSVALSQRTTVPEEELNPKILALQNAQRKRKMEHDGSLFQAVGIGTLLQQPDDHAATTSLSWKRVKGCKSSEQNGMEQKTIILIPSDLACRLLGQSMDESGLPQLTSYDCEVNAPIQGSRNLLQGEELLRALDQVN
Sequence of Transcription factor Sp1 (Homo sapiens) (P08047 whole entry, looked up): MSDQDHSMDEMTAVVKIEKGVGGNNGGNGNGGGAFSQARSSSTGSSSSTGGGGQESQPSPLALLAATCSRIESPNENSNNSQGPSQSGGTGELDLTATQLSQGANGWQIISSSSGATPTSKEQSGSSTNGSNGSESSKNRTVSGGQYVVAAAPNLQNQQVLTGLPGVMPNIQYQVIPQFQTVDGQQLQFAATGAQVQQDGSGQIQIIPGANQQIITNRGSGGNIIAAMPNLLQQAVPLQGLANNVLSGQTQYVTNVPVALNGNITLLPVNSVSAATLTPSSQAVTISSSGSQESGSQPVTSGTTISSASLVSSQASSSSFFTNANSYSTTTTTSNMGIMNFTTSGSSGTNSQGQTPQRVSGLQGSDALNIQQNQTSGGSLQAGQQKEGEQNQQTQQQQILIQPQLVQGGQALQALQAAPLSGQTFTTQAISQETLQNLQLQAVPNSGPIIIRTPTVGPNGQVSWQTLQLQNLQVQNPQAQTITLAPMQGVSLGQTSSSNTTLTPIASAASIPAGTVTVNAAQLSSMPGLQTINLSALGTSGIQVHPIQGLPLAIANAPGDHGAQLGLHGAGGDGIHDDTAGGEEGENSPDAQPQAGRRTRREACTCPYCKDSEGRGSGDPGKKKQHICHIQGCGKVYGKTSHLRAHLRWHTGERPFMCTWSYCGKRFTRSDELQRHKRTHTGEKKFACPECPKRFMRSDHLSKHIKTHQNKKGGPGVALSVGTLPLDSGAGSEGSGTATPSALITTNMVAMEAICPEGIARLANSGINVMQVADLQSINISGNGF
Sequence of Heat shock factor protein 1 (Homo sapiens) (Q00613 whole entry, looked up): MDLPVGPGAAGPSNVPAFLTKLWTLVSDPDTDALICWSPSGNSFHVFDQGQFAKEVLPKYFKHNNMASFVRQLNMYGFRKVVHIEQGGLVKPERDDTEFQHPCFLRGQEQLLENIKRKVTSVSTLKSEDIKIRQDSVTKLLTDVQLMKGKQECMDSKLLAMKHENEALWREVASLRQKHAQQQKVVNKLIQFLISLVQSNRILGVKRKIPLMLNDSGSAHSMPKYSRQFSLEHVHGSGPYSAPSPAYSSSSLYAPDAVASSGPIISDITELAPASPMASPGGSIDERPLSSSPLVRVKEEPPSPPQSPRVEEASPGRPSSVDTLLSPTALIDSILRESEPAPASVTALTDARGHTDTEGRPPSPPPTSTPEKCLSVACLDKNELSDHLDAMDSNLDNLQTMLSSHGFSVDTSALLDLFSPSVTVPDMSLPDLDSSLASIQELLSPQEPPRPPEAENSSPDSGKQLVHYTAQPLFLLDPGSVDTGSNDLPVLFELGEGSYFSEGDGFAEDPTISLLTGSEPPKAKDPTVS
Sequence of Hepatocyte nuclear factor 6 (Homo sapiens) (Q9UBC0 whole entry, looked up): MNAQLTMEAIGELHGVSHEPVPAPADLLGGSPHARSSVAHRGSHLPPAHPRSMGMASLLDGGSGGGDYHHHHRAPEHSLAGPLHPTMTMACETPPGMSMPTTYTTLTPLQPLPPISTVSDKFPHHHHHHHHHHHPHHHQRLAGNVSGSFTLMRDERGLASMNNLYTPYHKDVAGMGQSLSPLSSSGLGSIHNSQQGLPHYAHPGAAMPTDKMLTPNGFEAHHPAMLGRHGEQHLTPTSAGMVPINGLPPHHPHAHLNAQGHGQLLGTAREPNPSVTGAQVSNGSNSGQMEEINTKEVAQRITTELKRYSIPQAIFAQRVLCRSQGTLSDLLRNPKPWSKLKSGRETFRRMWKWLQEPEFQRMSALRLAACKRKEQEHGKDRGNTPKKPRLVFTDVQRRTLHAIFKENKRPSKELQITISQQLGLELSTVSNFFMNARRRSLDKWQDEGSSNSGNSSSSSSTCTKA
Sequence of Signal transducer and activator of transcription 3 (Homo sapiens) (P40763 whole entry, looked up): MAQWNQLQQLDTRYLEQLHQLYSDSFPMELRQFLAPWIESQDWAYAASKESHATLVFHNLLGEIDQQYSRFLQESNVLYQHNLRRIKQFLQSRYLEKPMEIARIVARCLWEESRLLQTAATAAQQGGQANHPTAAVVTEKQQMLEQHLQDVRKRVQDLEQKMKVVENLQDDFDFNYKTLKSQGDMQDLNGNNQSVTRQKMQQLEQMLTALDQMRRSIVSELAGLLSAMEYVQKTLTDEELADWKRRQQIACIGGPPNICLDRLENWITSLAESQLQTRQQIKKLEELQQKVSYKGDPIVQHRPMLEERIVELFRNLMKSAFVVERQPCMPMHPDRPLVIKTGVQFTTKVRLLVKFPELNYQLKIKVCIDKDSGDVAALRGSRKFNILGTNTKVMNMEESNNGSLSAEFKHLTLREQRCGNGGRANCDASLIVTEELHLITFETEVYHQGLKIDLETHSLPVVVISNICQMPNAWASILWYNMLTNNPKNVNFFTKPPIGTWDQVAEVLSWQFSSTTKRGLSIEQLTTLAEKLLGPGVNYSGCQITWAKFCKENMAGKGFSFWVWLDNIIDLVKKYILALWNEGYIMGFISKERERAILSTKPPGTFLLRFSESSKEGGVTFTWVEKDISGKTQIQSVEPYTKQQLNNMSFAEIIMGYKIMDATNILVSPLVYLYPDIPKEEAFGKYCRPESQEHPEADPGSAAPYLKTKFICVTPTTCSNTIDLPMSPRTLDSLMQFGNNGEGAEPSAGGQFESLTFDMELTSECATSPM

For the compound `C[Si]1(C)O[Si](C)(C)O[Si](C)(C)O[Si](C)(C)O[Si](C)(C)O1`, the result in assay [1], in [2], in assay [3], in [4], in [5] and in [6] was inactive. The outcome in assay [7], in assay [8], in [9], in assay [10], in assay [11] and in [12] was inactive. Also, the compound was called inactive in assay [13], in assay [14], in assay [15], in assay [16], in [17] and in assay [18].

For `C=C(C)OC(C)=O`, the result in [1], in [2], in [3], in assay [4], in [5] and in assay [6] was inactive. Further, the compound was called inactive in assay [7], in assay [8], in [9], in assay [10], in [11] and in assay [19]. Besides, the compound was classed as inactive in assay [13], in assay [14], in [15], in assay [16], in [17] and in [18].

Consider `CC(C)CCOCc1ccccc1`, for which the call in assay [1], in assay [2], in [3], in assay [4], in [5] and in assay [6] was inactive. Further, the compound was called inactive in [7], in [8], in assay [9], in assay [10], in assay [11] and in assay [19]. The result in assay [13], in assay [14], in assay [15], in [16], in assay [17] and in [18] was inactive.

`CC(Cl)COP(=O)(OCC(C)Cl)OCC(C)Cl` (stereo not drawn): the compound was classed as inactive in assay [1], in [2], in [3], in assay [4], in [5] and in assay [6]. For the same compound, the result in assay [7], in assay [8], in assay [9], in assay [10], in assay [14] and in [15] was inactive. For the same compound, the call in [16], in assay [17] and in assay [18] was inactive. In addition, in [19], the half-maximal activity concentration (AC50) (usually the midpoint of the concentration-response curve, whichever way the signal moves) is 4.13 µM (active).

`CC(=O)OC/C=C(/C)CCC=C(C)C`: the result in assay [1], in assay [2], in assay [3], in [4], in assay [5] and in assay [6] was inactive. Also, the result in assay [7], in [8], in [9], in assay [10], in [11] and in assay [19] was inactive. Moreover, the compound was called inactive in [14], in assay [15], in [17] and in assay [18].

With `COC(Cc1ccccc1)OC`, the result in assay [1], in assay [2], in assay [3], in assay [4], in assay [5] and in assay [6] was inactive. Further, the compound was called inactive in [7], in [8], in assay [9], in [10], in assay [19] and in assay [13]. For the same compound, the outcome in assay [14], in assay [15] and in [17] was inactive.

Consider `CC(=O)CCC=C(C)C`, for which the call in [1], in assay [2], in assay [3], in [4], in assay [5] and in assay [6] was inactive. Also, the compound was classed as inactive in [7], in assay [8], in [9], in assay [11], in [19] and in assay [12]. Besides, the outcome in assay [13], in assay [14], in [15], in assay [16] and in [17] was inactive.

As for `Fc1ccc(Br)cc1`, the compound was called inactive in assay [1], in [2], in assay [3], in assay [4], in assay [5] and in assay [6]. Further, the call in [7], in [8], in assay [9], in [10], in assay [13] and in assay [14] was inactive. Besides, the result in assay [15], in assay [16] and in assay [17] was inactive.
